Test results: PubChem BioAssay
Entries with a potency or affinity are not part of this list. Inconclusive results are not listed. Values without a mark were called inactive. Active and inactive are the calls of the source. Unless noted, the rule behind the calls is not given here.

How the values were obtained:
[1] = cytotoxicity in PAX8-dependent RMG-1 cells, dose response, cell-based, cherry-pick (AID 687029;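 active = signal drop whose fitted half-maximal concentration is at most twice the top valid dose, in every test run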;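 note: cells exposed to compound for 96 hours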)
[2] = inhibitors of CMV-promoter luciferase reporter, dose response, counter-screen for Pax8 inhibitor project, cell-based, HEK293, luminescence, dry powder (AID 743020;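 active = signal-lowering compounds whose fitted half-maximal concentration is at or below twice the top tested dose in every run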;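 note: HEK293 cells stably expressing the CMV luciferase reporter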)
[3] = non-specific cell cytotoxicity, dose response, cytotoxicity control for PAX8 inhibitor project, plate reader, dry powder samples (AID 743021)
[4] = A549 cell cytotoxicity, dose response, cytotoxicity control, plate reader, cherry-pick, antagonist series (AID 743412)
[5] = HepG2 cell cytotoxicity, dose response, cytotoxicity control, plate reader, cherry-pick, antagonist series (AID 743416)
[6] = biological target: Melanocortin receptor 4 (Homo sapiens) (UniProt P32245); assay: MC4R antagonists, dose response, counter-screen for LGR2 antagonist project, cell-based, plate reader, cherry pick (AID 743444)

With `C=C1CC(COc2ccc3c(C)c(Cl)c(=O)oc3c2)(c2ccccc2)OC1=O` (configuration not stated) as the molecule, how does the outcome [1] read?
The outcome was “inactive”.

What about the outcome [2] of the same molecule?
The outcome was “inactive”.

And the outcome [3]?
Its outcome is “inactive”.

For `Cc1nc(SCC(=O)Nc2nc3ccccc3s2)c(C#N)c(C)c1C`, which outcome [4] is on record?
The outcome was “inactive”.

Which outcome [4] does the source give for `O=C(/C=C/c1ccccc1)Nc1cccc(C(=O)O)c1` here?
The outcome was “inactive”.

Which outcome [5] does the source give for `CC(=O)Nc1ccc(S(=O)(=O)c2ccnc3cc(Cl)ccc23)cc1` here?
The outcome was “inactive”.

What about the outcome [6] of the same molecule?
Its outcome is “inactive”.

With `COc1cc([C@@H]2c3cc4c(cc3[C@H](O)[C@H]3COC(=O)[C@H]23)OCO4)cc(OC)c1OC` as the molecule, how does the outcome [1] read?
The outcome was “inactive”.

And the outcome [3]?
Its outcome is “inactive”.

Which results are given for `CC[C@@H]1CCC[C@@H](O)[C@@H](C)C(=O)O[C@H](C)[C@@H](C)C/C=C(C)/C(OC)=C\C(=O)N(C)C([C@@H](C)CC)C(=O)N(C)[C@@H](C(C)C)C(=O)N(C)[C@@H](COC)C(=O)N2CCC[C@H]2C(=O)N(C)[C@@H](C(C)C)C(=O)N2CCC[C@H]2C(=O)O1` (some centres not stated)?
outcome [1]: inactive; outcome [3]: inactive

Which results are given for `CCOc1ccc(C(=O)c2cc([N+](=O)[O-])ccc2N2CCOCC2)cc1`?
outcome [1]: inactive; outcome [3]: inactive

What does the source list for `CC1CCCC=CC2CC(OC(=O)CN(C)C)CC2C(O)C=CC(=O)O1` (configuration not stated)?
outcome [1]: inactive; outcome [3]: inactive

With `O=C(Nc1cccc(C(F)(F)F)c1)Nc1ccc(N2CCCC2)c(S(=O)(=O)Nc2ccccc2Cl)c1` as the molecule, how does the outcome [1] read?
The outcome was “inactive”.

What about the outcome [3] of the same molecule?
Its outcome is “inactive”.

For `C[C@@H]1CN([C@@H](C)CO)C(=O)Cc2cc(NC(=O)Nc3ccc(C(F)(F)F)cc3)ccc2O[C@@H]1CN(C)S(=O)(=O)c1ccc(Cl)cc1`, which outcome [1] is on record?
Its outcome is “inactive”.

What about the outcome [3] of the same molecule?
Its outcome is “inactive”.

Which results are given for `COc1ccc2c(C)nc(Nc3nc(-c4ccccc4)cc(=O)[nH]3)nc2c1`?
outcome [1]: inactive; outcome [3]: inactive

Which results are given for `Cc1ccc(S(=O)(=O)N2CCCCC2)cc1NC(=O)Cn1ncc(Cl)c(Cl)c1=O`?
outcome [1]: inactive; outcome [3]: inactive

For `O=C(CCCN1C(=O)/C(=C/c2cccc(Br)c2)SC1=S)Nc1ccccn1`, which outcome [1] is on record?
The outcome was “inactive”.

And the outcome [3]?
The outcome was “inactive”.

For `O=C(CCl)Nc1cc2[nH]c(=O)[nH]c2cc1Br`, which outcome [1] is on record?
The outcome was “inactive”.

And the outcome [3]?
Its outcome is “inactive”.

Which results are given for `CCCC(=O)N1CCN(c2ccc(NC(=O)c3ccc([N+](=O)[O-])o3)cc2)CC1`?
outcome [1]: inactive; outcome [3]: inactive

With `CC(=O)Nc1ccc(-c2ccnc3c2CC(C(=O)NCc2ccccc2)O3)cc1` (configuration not stated) as the molecule, how does the outcome [1] read?
The outcome was “inactive”.

What about the outcome [3] of the same molecule?
Its outcome is “inactive”.

What does the source list for `C[C@H]1O[C@@H](O[C@H]2[C@@H](O)C[C@H](O[C@H]3[C@@H](O)C[C@H](O[C@H]4CC[C@@]5(C)[C@H](CC[C@@H]6[C@@H]5C[C@@H](O)[C@]5(C)[C@@H](C7=CC(=O)OC7)CC[C@]65O)C4)O[C@@H]3C)O[C@@H]2C)C[C@H](O)[C@@H]1O`?
outcome [1]: inactive; outcome [3]: inactive

Which results are given for `O=C(NCCc1ccccc1F)c1ccc2c(c1)OCCO2`?
outcome [1]: inactive; outcome [3]: inactive

For `CCOCC(=O)NC1CCc2cc(OC(=O)COCC)c(OC)c(OC)c2-c2ccc(SC)c(=O)cc21` (configuration not stated), which outcome [1] is on record?
Its outcome is “inactive”.

What about the outcome [3] of the same molecule?
Its outcome is “inactive”.

With `CCCCC(=O)NC(c1ccccc1OC)c1ccc2cccnc2c1O` (configuration not stated) as the molecule, how does the outcome [1] read?
The outcome was “inactive”.

And the outcome [3]?
The outcome was “inactive”.

With `O=C(CCS(=O)(=O)c1ccc(Cl)cc1)Nc1nc(-c2ccncc2)cs1` as the molecule, how does the outcome [1] read?
The outcome was “inactive”.

And the outcome [3]?
Its outcome is “inactive”.

For `Cc1cccc2sc(N(CCCN(C)C)C(=O)CCS(=O)(=O)c3ccccc3)nc12`, which outcome [1] is on record?
Its outcome is “inactive”.

What about the outcome [3] of the same molecule?
The outcome was “inactive”.

With `CC(=O)Nc1ccc(Sc2ccc([N+](=O)[O-])o2)cc1` as the molecule, how does the outcome [1] read?
The outcome was “inactive”.

And the outcome [3]?
The outcome was “inactive”.

With `CCOC(=O)c1ccc(NC(=O)Cn2ncc(Cl)c(Cl)c2=O)cc1` as the molecule, how does the outcome [1] read?
Its outcome is “inactive”.

And the outcome [3]?
The outcome was “inactive”.

Which outcome [1] does the source give for `CCC(=O)N1CCN(c2ccc(NC(=O)c3ccc([N+](=O)[O-])o3)cc2Cl)CC1` here?
The outcome was “inactive”.

What about the outcome [3] of the same molecule?
The outcome was “inactive”.

What does the source list for `CC(C)(C)N(Cc1ccc2c(c1)OCO2)C(=O)/C=C\S(=O)c1ccccc1` (configuration not stated)?
outcome [1]: inactive; outcome [3]: inactive

Which results are given for `COc1ccc(-c2csc(NC(=O)c3ccccc3NS(=O)(=O)c3ccc(F)c(F)c3)n2)cc1`?
outcome [1]: inactive; outcome [3]: inactive

For `N#C[C@@H]1[C@H](c2ccc(C#Cc3ccc(F)cc3)cc2)[C@@H](CO)N1C(=O)Nc1ccc(F)cc1`, which outcome [1] is on record?
Its outcome is “inactive”.

What about the outcome [3] of the same molecule?
The outcome was “inactive”.

Which outcome [1] does the source give for `Oc1c(Cl)cc(CN2CCOCC2)c2cccnc12` here?
The outcome was “inactive”.

What about the outcome [3] of the same molecule?
The outcome was “inactive”.

Which results are given for `CC(=O)c1cc(NC(=O)c2cccc(C(F)(F)F)c2)c(=O)oc1C`?
outcome [1]: inactive; outcome [3]: inactive

What does the source list for `O=[N+]([O-])c1ccc(O)c(-c2cc(C(F)(F)F)nc(-c3ccccc3)n2)c1`?
outcome [1]: inactive; outcome [3]: inactive

With `O=C(/C=C/c1cccs1)NC(=S)NNC(=O)c1ccccc1O` as the molecule, how does the outcome [1] read?
Its outcome is “inactive”.

And the outcome [3]?
Its outcome is “inactive”.

Which results are given for `COc1cc(-c2c(-c3cc(OC)c(OC)c(OC)c3)noc2C)ccc1F`?
outcome [1]: inactive; outcome [3]: inactive

Which outcome [1] does the source give for `O=C(COc1ccccc1-c1ccccc1)N/N=C/c1ccc2ccccc2c1` here?
The outcome was “inactive”.

What about the outcome [3] of the same molecule?
The outcome was “inactive”.

Which outcome [1] does the source give for `C=CC(=O)N1C/C(=C/c2ccc(F)cc2)C(=O)/C(=C\c2ccc(F)cc2)C1` here?
The outcome was “inactive”.

What about the outcome [3] of the same molecule?
Its outcome is “inactive”.

With `Cn1c(=O)[nH]c(=O)c2c1nc([N+](=O)[O-])n2Cc1ccccc1` as the molecule, how does the outcome [1] read?
The outcome was “inactive”.

What about the outcome [3] of the same molecule?
Its outcome is “inactive”.

Which outcome [1] does the source give for `CCOC(=O)N1CCC(NC(=O)c2ccc3c(c2)N=C(C)c2c(C)ccc(C)c2S3)CC1` here?
The outcome was “inactive”.

What about the outcome [3] of the same molecule?
Its outcome is “inactive”.

For `O=C(C[C@@H]1C[C@H]2c3cc(NS(=O)(=O)c4ccc(F)cc4)ccc3O[C@H]2[C@H](CO)O1)NCc1ccc(-c2ccccc2)cc1`, which outcome [1] is on record?
Its outcome is “inactive”.

And the outcome [3]?
Its outcome is “inactive”.

For `CCN(CC)CCCNc1nc2ccccc2c2[nH]c3ccc(OC)cc3c12`, which outcome [1] is on record?
Its outcome is “inactive”.

What about the outcome [3] of the same molecule?
Its outcome is “inactive”.

With `O=C(NC(Nc1nc2ccc([N+](=O)[O-])cc2s1)(C(F)(F)F)C(F)(F)F)c1ccccc1Cl` as the molecule, how does the outcome [1] read?
Its outcome is “inactive”.

And the outcome [3]?
The outcome was “inactive”.

With `COc1cccc(/C=N/Nc2ccc([N+](=O)[O-])cn2)c1O` as the molecule, how does the outcome [1] read?
The outcome was “inactive”.

What about the outcome [3] of the same molecule?
The outcome was “inactive”.

For `O=C(NN=Cc1c(O)ccc2ccccc12)c1ccncc1`, which outcome [1] is on record?
Its outcome is “inactive”.

And the outcome [3]?
Its outcome is “inactive”.

Which outcome [1] does the source give for `COc1ccc(/C=C/C(=O)c2cc(F)ccc2OC(=O)c2ccccc2C)cc1OC` here?
The outcome was “inactive”.

What about the outcome [3] of the same molecule?
Its outcome is “inactive”.

With `Cc1cc(O)c(C(C)C)cc1C1(c2cc(C(C)C)c(O)cc2C)OC(=O)c2ccccc21` as the molecule, how does the outcome [1] read?
The outcome was “inactive”.

And the outcome [3]?
The outcome was “inactive”.

Which outcome [1] does the source give for `CC1=CC(C)(C)N2C(=O)C3(NCCc4c3[nH]c3ccccc43)c3cc(C)cc1c32` (configuration not stated) here?
Its outcome is “inactive”.

And the outcome [3]?
Its outcome is “inactive”.

With `Cc1cccc(N(C)S(=O)(=O)c2ccc(-c3cnc(C4CC4)o3)cc2)c1` as the molecule, how does the outcome [1] read?
Its outcome is “inactive”.

What about the outcome [3] of the same molecule?
Its outcome is “inactive”.

What does the source list for `CCN(CC)S(=O)(=O)c1cccc(NC(=O)Nc2cccc(C(F)(F)F)c2)c1`?
outcome [1]: inactive; outcome [3]: inactive

With `O=c1ccc2ccccc2c2ccccc12` as the molecule, how does the outcome [1] read?
The outcome was “inactive”.

What about the outcome [3] of the same molecule?
Its outcome is “inactive”.

For `C#CCN(C[C@@H]1[C@@H](OC(=O)NC2CCCC2)[C@@H](OC(=O)NC2CCCC2)Cn2c(=O)ccc(=O)n21)S(=O)(=O)c1ccc(C)cc1`, which outcome [1] is on record?
The outcome was “inactive”.

What about the outcome [3] of the same molecule?
Its outcome is “inactive”.

For `COc1ccc(OC)c(-c2nnc3n2N=C(c2ccc(OC)c(OC4CCCC4)c2)CS3)c1`, which outcome [1] is on record?
The outcome was “inactive”.

And the outcome [3]?
Its outcome is “inactive”.

For `COc1cc2c(c(OC)c1OC)-c1ccc(SC)c(=O)cc1C(NC=O)CC2` (configuration not stated), which outcome [1] is on record?
The outcome was “inactive”.

What about the outcome [3] of the same molecule?
The outcome was “inactive”.

For `CCCCC(=O)NC(c1ccccc1)c1ccc2cccnc2c1O` (configuration not stated), which outcome [1] is on record?
The outcome was “inactive”.

And the outcome [3]?
Its outcome is “inactive”.

Which results are given for `OC[C@H]1O[C@@H](n2cnc3c(NCc4ccco4)ncnc32)[C@H](O)[C@@H]1O`?
outcome [1]: inactive; outcome [3]: inactive

With `Oc1ccc(C[C@H]2CNC(=S)N2CC2CCCN2C[C@H](Cc2ccc(O)cc2)N2C[C@H](Cc3ccc(O)cc3)N(CC3CCCCCC3)C2=S)cc1` (some centres not stated) as the molecule, how does the outcome [1] read?
Its outcome is “inactive”.

What about the outcome [3] of the same molecule?
The outcome was “inactive”.
